Out of some 5,500 compounds screened, about 2,000 (36%) were called active. Another 18% or so got no clear call; they are omitted. Cut-off read from the data, not from the text of the source: active = normalized growth mostly below about 0.91 (no sharp cut-off); inconclusive = no clear call, values can overlap the other calls; inactive = mostly above about 0.92. Some of the results follow.
Test: chemical genetic growth profiling, strain panel (AID 1159580);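 note: tested at 20 µM; growth read once vehicle control cultures reached saturation at 30 °C; 1 = growth at the plate median or of vehicle wells; lower values mean less growth of the strain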
Conditions: growth OD
[1] = S. cerevisiae deletion strains, locus YDL101C, strain DUN1, stronger effect = lower value
[2] = S. cerevisiae deletion strains, locus YHR030C, strain SLT2, stronger effect = lower value

Measured: normalized growth

FC(F)(F)c1cc(-c2ccc(Cl)cc2)n[nH]1
inactive: S. cerevisiae deletion strains, locus YAR019C, strain CDC15, stronger effect = lower value 0.908 | S. cerevisiae deletion strains, locus YBL105C, strain PKC1, stronger effect = lower value 0.923 | S. cerevisiae deletion strains, locus YBR135W, strain CKS1, stronger effect = lower value 0.916 | S. cerevisiae deletion strains, locus YBR136W, strain MEC1, stronger effect = lower value 0.918 | S. cerevisiae deletion strains, locus YBR160W, strain CDC28, stronger effect = lower value 0.922 | S. cerevisiae deletion strains, locus YDL017W, strain CDC7, stronger effect = lower value 0.931 | S. cerevisiae deletion strains, locus YDL028C, strain MPS1, stronger effect = lower value 0.918 | [1] 0.926 | S. cerevisiae deletion strains, locus YDL108W, strain KIN28, stronger effect = lower value 0.925 | S. cerevisiae deletion strains, locus YDL132W, strain cdc53, stronger effect = lower value 0.917 | S. cerevisiae deletion strains, locus YDL214C, strain PRR2, stronger effect = lower value 0.826 | S. cerevisiae deletion strains, locus YDR052C, strain DBF4, stronger effect = lower value 0.927 | S. cerevisiae deletion strains, locus YDR054C, strain cdc34, stronger effect = lower value 0.904 | S. cerevisiae deletion strains, locus YDR226W, strain ADK1, stronger effect = lower value 0.921 | S. cerevisiae deletion strains, locus YDR477W, strain SNF1, stronger effect = lower value 0.848 | S. cerevisiae deletion strains, locus YER123W, strain YCK3, stronger effect = lower value 0.789 | S. cerevisiae deletion strains, locus YER133W, strain GLC7, stronger effect = lower value 0.779 | S. cerevisiae deletion strains, locus YFL009W, strain cdc4, stronger effect = lower value 0.908 | S. cerevisiae deletion strains, locus YFL029C, strain CAK1, stronger effect = lower value 0.906 | S. cerevisiae deletion strains, locus YFR003C, strain YPI1, stronger effect = lower value 0.92 | S. cerevisiae deletion strains, locus YFR019W, strain FAB1, stronger effect = lower value 0.901 | S. cerevisiae deletion strains, locus YFR028C, strain CDC14, stronger effect = lower value 0.909 | S. cerevisiae deletion strains, locus YGR040W, strain KSS1, stronger effect = lower value 0.813 | S. cerevisiae deletion strains, locus YGR052W, strain FMP48, stronger effect = lower value 0.834 | S. cerevisiae deletion strains, locus YGR092W, strain DBF2, stronger effect = lower value 0.807 | S. cerevisiae deletion strains, locus YHR079C, strain IRE1, stronger effect = lower value 0.803 | S. cerevisiae deletion strains, locus YHR082C, strain KSP1, stronger effect = lower value 0.826 | S. cerevisiae deletion strains, locus YHR205W, strain SCH9, stronger effect = lower value 0.842 | S. cerevisiae deletion strains, locus YIL147C, strain SLN1, stronger effect = lower value 0.921 | S. cerevisiae deletion strains, locus YJL095W, strain BCK1, stronger effect = lower value 0.74 | S. cerevisiae deletion strains, locus YJL128C, strain PBS2, stronger effect = lower value 0.882 | S. cerevisiae deletion strains, locus YJL157C, strain FAR1, stronger effect = lower value 0.813 | S. cerevisiae deletion strains, locus YJR016C, strain ILV3, stronger effect = lower value 0.915 | S. cerevisiae deletion strains, locus YJR066W, strain TOR1 (second series), stronger effect = lower value 0.948 | S. cerevisiae deletion strains, locus YJR066W, strain TOR1, stronger effect = lower value 0.763 | S. cerevisiae deletion strains, locus YKL048C, strain ELM1, stronger effect = lower value 0.857 | S. cerevisiae deletion strains, locus YKL067W, strain YNK1, stronger effect = lower value 0.84 | S. cerevisiae deletion strains, locus YKL101W, strain HSL1, stronger effect = lower value 0.836 | S. cerevisiae deletion strains, locus YKL193C, strain SDS22, stronger effect = lower value 0.902 | S. cerevisiae deletion strains, locus YKL203C, strain TOR2, stronger effect = lower value 0.819 | S. cerevisiae deletion strains, locus YLR133W, strain CKI1, stronger effect = lower value 0.843 | S. cerevisiae deletion strains, locus YLR403W, strain SFP1, stronger effect = lower value 0.74 | S. cerevisiae deletion strains, locus YML070W, strain DAK1, stronger effect = lower value 0.789 | S. cerevisiae deletion strains, locus YMR001C, strain CDC5, stronger effect = lower value 0.911 | S. cerevisiae deletion strains, locus YMR205C, strain PFK2 (second series), stronger effect = lower value 0.846 | S. cerevisiae deletion strains, locus YMR277W, strain FCP1, stronger effect = lower value 0.915 | S. cerevisiae deletion strains, locus YNL006W, strain LST8, stronger effect = lower value 0.935 | S. cerevisiae deletion strains, locus YNL020C, strain ARK1, stronger effect = lower value 0.841 | S. cerevisiae deletion strains, locus YNL161W, strain CBK1, stronger effect = lower value 0.913 | S. cerevisiae deletion strains, locus YNL183C, strain NPR1, stronger effect = lower value 0.756 | S. cerevisiae deletion strains, locus YNL207W, strain RIO2, stronger effect = lower value 0.897 | S. cerevisiae deletion strains, locus YNL222W, strain SSU72, stronger effect = lower value 0.91 | S. cerevisiae deletion strains, locus YNL307C, strain MCK1 (second series), stronger effect = lower value 0.853 | S. cerevisiae deletion strains, locus YOL078W, strain AVO1, stronger effect = lower value 0.903 | S. cerevisiae deletion strains, locus YOL136C, strain PFK27, stronger effect = lower value 0.803 | S. cerevisiae deletion strains, locus YOR061W, strain CKA2, stronger effect = lower value 0.869 | S. cerevisiae deletion strains, locus YOR119C, strain RIO1, stronger effect = lower value 0.826 | S. cerevisiae deletion strains, locus YOR231W, strain MKK1, stronger effect = lower value 0.747 | S. cerevisiae deletion strains, locus YOR329C, strain SCD5, stronger effect = lower value 0.912 | S. cerevisiae deletion strains, locus YPL031C, strain PHO85, stronger effect = lower value 0.824 | S. cerevisiae deletion strains, locus YPL153C, strain RAD53, stronger effect = lower value 0.829 | S. cerevisiae deletion strains, locus YPL204W, strain HRR25, stronger effect = lower value 0.798 | S. cerevisiae deletion strains, locus YPL209C, strain IPL1, stronger effect = lower value 0.916 | S. cerevisiae deletion strains, locus YPR025C, strain CCL1, stronger effect = lower value 0.917 | S. cerevisiae deletion strains, locus YPR106W, strain ISR1, stronger effect = lower value 0.901 | S. cerevisiae deletion strains, locus YPR111W, strain DBF20, stronger effect = lower value 0.892 | S. cerevisiae deletion strains, strain NNK1, stronger effect = lower value 0.902 | S. cerevisiae deletion strains, strain TSCII, stronger effect = lower value 0.911
active: [2] 0.763 | S. cerevisiae deletion strains, locus YLR113W, strain HOG1, stronger effect = lower value 0.701 | S. cerevisiae deletion strains, locus YPL256C, strain CLN2, stronger effect = lower value 0.677

CC(C)(C)c1cc(-c2cc(C(F)(F)F)[nH]n2)c2c(c1)C(C)(C)CC2
inactive: S. cerevisiae deletion strains, locus YAL013W, strain DEP1, stronger effect = lower value 0.976 | S. cerevisiae deletion strains, locus YBR229C, strain ROT2, stronger effect = lower value 1 | S. cerevisiae deletion strains, locus YCL061C, strain MRC1, stronger effect = lower value 0.995 | [1] 1 | S. cerevisiae deletion strains, locus YDR150W, strain NUM1, stronger effect = lower value 0.874 | S. cerevisiae deletion strains, locus YEL061C, strain CIN8, stronger effect = lower value 1 | S. cerevisiae deletion strains, locus YGR078C, strain PAC10, stronger effect = lower value 1 | [2] 1.09 | S. cerevisiae deletion strains, locus YHR087W, strain rtc3, stronger effect = lower value 0.989 | S. cerevisiae deletion strains, locus YJR043C, strain POL32, stronger effect = lower value 0.982 | S. cerevisiae deletion strains, locus YJR075W, strain HOC1, stronger effect = lower value 0.966 | S. cerevisiae deletion strains, locus YLR039C, strain RIC1, stronger effect = lower value 0.897 | S. cerevisiae deletion strains, locus YLR058C, strain SHM2 (second series), stronger effect = lower value 1.01 | S. cerevisiae deletion strains, locus YLR085C, strain ARP6, stronger effect = lower value 1.03 | S. cerevisiae deletion strains, locus YLR262C, strain YPT6, stronger effect = lower value 0.891 | S. cerevisiae deletion strains, locus YML094W, strain GIM5, stronger effect = lower value 0.998 | S. cerevisiae deletion strains, locus YMR219W, strain ESC1, stronger effect = lower value 1 | S. cerevisiae deletion strains, locus YMR263W, strain SAP30, stronger effect = lower value 0.974 | S. cerevisiae deletion strains, locus YMR307W, strain GAS1, stronger effect = lower value 0.998 | S. cerevisiae deletion strains, locus YNL153C, strain GIM3, stronger effect = lower value 0.997 | S. cerevisiae deletion strains, locus YNL298W, strain CLA4 (second series), stronger effect = lower value 1.01 | S. cerevisiae deletion strains, locus YNL322C, strain KRE1, stronger effect = lower value 0.993 | S. cerevisiae deletion strains, locus YNR030W, strain Alg12, stronger effect = lower value 0.99 | S. cerevisiae deletion strains, locus YPL055C, strain LGE1, stronger effect = lower value 0.985 | S. cerevisiae deletion strains, locus YPL241C, strain CIN2, stronger effect = lower value 1 | S. cerevisiae deletion strains, locus YPR135W, strain CTF4, stronger effect = lower value 0.881 | S. cerevisiae strains, strain wild type, stronger effect = lower value 1.01
